The text below walks through data of paper PMC7862700, “An all-to-all approach to the identification of sequence-specific readers for epigenetic DNA modifications on cytosine”.

Holding throughout (test): DAPPL (digital affinity profiling via proximity ligation, sequencing); 10 mM Tris-HCl pH 7.5, 50 mM NaCl, 1 mM DTT, 4% glycerol, room temperature, 30 min; GST-TFs on glutathione beads, 16-mer random dsDNA library, 0.1% formaldehyde crosslink after washing; high values mean tight binding
Assay [1] deals with T1, FEV (Homo sapiens, UniProt Q99581 1-238).
T1 sequence: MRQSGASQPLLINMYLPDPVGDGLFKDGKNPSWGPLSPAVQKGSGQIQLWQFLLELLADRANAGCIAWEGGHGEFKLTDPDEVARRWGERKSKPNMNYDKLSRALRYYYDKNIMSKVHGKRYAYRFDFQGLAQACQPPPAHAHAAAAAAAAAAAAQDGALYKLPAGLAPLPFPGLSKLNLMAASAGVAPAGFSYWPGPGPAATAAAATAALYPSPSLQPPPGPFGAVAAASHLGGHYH
The following applies: protein: recombinant; tags: N-terminal GST; dsDNA, one strand shown. A digest of the protocol:
(§1)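 Binding signal is defined as a hexamer's read frequency for one factor over its frequency for the tag-only sample. To obtain reads, GST-fused human transcription factors were expressed in yeast, captured on glutathione beads, barcoded with DNA and pooled with that sample. Pools met 200 nmole of a 16-mer random double-stranded DNA library in Tris/NaCl/DTT/glycerol buffer for 30 min at room temperature before washing, 0.1% formaldehyde crosslinking, proximity ligation (BsaI/T4 ligase, 1 h, 37 °C), PCR and Illumina NextSeq500 sequencing.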

In assay [2] the target is ETV5 (Homo sapiens, UniProt P41161 1-510). The following applies: protein: recombinant; tags: N-terminal GST; dsDNA, one strand shown. A digest of the protocol: as §1
In assay [3] the target is HSF1 (Homo sapiens, UniProt Q00613 1-529). The following applies: protein: recombinant; tags: N-terminal GST; chain copies: 3; dsDNA, one strand shown. In a few lines:
as §1

The target in assay [4] is T2, SPIC (Homo sapiens, UniProt Q8N5J4 1-248).
T2 sequence: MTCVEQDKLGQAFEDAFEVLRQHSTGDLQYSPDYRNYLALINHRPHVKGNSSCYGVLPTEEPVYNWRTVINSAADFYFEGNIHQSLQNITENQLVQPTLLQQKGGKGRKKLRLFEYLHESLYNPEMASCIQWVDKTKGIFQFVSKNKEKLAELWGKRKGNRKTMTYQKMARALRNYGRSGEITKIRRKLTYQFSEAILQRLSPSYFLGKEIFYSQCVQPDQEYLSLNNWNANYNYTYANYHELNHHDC
The following applies: protein: recombinant; tags: N-terminal GST; dsDNA, one strand shown. In a few lines:
as §1

The target in assay [5] is ELF4 (Homo sapiens, UniProt Q99607 1-663). The following applies: protein: recombinant; tags: N-terminal GST; dsDNA, one strand shown. In a few lines: as §1
In assay [6] the target is T3, ELK4 (Homo sapiens, UniProt P28324-2 1-405).
T3 sequence: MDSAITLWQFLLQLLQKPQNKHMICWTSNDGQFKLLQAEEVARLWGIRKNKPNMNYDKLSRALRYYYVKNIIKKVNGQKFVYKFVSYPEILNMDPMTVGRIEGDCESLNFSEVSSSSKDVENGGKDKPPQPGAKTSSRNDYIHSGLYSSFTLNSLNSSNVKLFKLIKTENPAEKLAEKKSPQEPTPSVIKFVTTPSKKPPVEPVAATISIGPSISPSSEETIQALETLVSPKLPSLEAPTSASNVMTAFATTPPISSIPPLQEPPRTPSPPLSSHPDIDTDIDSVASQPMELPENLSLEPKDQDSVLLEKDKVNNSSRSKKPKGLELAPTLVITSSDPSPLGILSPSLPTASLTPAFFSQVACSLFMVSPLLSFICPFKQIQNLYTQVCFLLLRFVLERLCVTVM
The following applies: protein: recombinant; tags: N-terminal GST; dsDNA, one strand shown. In a few lines: as §1

The target of assay [7] is T4, ETV2 (Homo sapiens, UniProt O00321 1-342).
T4 sequence: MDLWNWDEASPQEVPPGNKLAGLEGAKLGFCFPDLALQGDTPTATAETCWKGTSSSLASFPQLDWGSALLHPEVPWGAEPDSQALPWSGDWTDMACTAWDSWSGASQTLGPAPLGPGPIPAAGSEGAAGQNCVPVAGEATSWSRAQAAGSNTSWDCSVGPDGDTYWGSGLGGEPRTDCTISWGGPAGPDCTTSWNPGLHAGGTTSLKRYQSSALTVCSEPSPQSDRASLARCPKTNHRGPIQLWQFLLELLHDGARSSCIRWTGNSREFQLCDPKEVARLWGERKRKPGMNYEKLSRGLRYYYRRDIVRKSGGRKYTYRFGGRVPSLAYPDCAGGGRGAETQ
The following applies: protein: recombinant; tags: N-terminal GST; dsDNA, one strand shown. A digest of the protocol:
as §1

Assay [8] concerns the target T5, ELF3 (Homo sapiens, UniProt P78545 1-371).
T5 sequence: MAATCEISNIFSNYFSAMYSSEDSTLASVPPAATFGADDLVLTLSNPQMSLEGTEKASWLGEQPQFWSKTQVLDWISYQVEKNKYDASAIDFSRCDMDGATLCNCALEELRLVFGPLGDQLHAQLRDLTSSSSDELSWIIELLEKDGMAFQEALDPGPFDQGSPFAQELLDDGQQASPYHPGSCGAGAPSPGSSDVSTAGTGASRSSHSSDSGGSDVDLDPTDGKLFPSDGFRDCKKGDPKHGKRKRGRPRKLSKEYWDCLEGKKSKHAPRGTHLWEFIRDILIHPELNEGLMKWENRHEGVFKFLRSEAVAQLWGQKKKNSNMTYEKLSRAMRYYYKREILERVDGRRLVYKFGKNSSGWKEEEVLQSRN
The settings on record: protein: recombinant; tags: N-terminal GST; dsDNA, one strand shown. A digest of the protocol:
as §1

Assay [9] addresses CRX (Homo sapiens, UniProt O43186 1-299). The settings on record: protein: recombinant; tags: N-terminal GST; dsDNA, one strand shown. A digest of the protocol: as §1
The target of assay [10] is ETV1 (Homo sapiens, UniProt P50549 1-477). The following applies: protein: recombinant; tags: N-terminal GST; dsDNA, one strand shown. In a few lines:
as §1

Assay [11] has as its target T6, ERF (Homo sapiens, UniProt P50548 1-548).
T6 sequence: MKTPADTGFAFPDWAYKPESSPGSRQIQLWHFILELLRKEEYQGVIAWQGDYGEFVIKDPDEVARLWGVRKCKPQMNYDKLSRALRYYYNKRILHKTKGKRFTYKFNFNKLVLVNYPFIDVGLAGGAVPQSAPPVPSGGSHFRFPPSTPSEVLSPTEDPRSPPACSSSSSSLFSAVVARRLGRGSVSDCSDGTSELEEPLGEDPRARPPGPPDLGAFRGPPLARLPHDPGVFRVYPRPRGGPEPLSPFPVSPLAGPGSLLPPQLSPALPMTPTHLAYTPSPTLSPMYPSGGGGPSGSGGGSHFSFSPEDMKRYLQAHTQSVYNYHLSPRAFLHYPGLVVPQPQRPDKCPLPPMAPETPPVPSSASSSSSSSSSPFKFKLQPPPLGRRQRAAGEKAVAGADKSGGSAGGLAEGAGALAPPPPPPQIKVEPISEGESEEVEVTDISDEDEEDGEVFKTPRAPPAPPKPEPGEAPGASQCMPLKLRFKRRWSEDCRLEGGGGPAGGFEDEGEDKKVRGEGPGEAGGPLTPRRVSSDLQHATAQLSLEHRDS
The following applies: protein: recombinant; tags: N-terminal GST; dsDNA, one strand shown. In a few lines:
as §1

For assay [12], the target named is T7, ETV3L (Homo sapiens, UniProt Q6ZN32 1-361).
T7 sequence: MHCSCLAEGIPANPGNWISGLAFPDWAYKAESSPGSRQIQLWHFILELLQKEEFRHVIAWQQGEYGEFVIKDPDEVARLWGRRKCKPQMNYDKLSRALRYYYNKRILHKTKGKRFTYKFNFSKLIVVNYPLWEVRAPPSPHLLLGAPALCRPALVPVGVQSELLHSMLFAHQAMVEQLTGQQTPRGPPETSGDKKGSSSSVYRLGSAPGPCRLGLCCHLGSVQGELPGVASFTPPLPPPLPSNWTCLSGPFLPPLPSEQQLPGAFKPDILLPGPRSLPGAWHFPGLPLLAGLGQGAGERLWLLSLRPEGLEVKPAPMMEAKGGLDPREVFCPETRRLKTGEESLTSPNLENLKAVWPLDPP
The settings on record: protein: recombinant; tags: N-terminal GST; dsDNA, one strand shown. A digest of the protocol: as §1

Assay [13] addresses T8, ETS2 (Homo sapiens, UniProt P15036 1-469).
T8 sequence: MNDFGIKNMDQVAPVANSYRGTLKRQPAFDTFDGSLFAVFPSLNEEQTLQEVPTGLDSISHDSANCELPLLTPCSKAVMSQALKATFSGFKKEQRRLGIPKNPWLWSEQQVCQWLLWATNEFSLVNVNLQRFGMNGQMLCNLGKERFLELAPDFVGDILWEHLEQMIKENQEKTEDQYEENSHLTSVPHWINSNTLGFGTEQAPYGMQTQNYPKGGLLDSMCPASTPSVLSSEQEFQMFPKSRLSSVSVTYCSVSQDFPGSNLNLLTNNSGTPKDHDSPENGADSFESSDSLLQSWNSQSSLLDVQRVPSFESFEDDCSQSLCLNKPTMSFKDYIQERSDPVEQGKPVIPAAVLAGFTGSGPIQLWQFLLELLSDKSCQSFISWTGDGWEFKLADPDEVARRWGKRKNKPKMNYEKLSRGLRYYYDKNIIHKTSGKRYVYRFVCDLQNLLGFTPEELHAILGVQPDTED
The following applies: protein: recombinant; tags: N-terminal GST; dsDNA, one strand shown. In a few lines: as §1

The target in assay [14] is T9, SPDEF (Homo sapiens, UniProt O95238 1-335).
T9 sequence: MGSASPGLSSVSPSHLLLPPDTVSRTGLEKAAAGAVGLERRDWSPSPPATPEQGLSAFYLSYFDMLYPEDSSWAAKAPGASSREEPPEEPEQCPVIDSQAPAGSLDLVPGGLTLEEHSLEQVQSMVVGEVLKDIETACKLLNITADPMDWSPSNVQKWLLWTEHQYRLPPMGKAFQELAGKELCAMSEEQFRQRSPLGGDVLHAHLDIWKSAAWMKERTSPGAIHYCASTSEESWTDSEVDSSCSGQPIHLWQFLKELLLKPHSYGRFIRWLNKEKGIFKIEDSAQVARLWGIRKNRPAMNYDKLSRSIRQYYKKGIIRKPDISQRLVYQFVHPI
The settings on record: protein: recombinant; tags: N-terminal GST; dsDNA, one strand shown. In a few lines: as §1

For assay [15], the target named is T10, ETV7 (Homo sapiens, UniProt Q9Y603 1-341).
T10 sequence: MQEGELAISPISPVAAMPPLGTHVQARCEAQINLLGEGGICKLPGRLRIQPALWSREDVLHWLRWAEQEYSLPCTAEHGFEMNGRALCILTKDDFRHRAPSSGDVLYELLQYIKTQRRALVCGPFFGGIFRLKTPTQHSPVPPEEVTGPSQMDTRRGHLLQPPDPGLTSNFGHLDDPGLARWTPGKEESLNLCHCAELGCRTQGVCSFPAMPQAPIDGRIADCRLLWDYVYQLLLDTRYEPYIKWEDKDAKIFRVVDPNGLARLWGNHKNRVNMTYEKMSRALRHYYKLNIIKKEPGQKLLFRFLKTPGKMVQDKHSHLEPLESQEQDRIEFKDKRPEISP
The following applies: protein: recombinant; tags: N-terminal GST; dsDNA, one strand shown. In a few lines: as §1

Assay [16] addresses T11, ELF5 (Homo sapiens, UniProt Q9UKW6-2 1-255).
T11 sequence: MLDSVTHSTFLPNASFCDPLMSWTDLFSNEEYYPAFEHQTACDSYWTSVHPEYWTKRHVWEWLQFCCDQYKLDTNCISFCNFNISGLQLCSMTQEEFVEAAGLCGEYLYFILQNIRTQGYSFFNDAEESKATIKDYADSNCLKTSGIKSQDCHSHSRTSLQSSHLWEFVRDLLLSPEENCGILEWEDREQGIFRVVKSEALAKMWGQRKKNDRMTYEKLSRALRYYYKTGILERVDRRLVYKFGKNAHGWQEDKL
The following applies: protein: recombinant; tags: N-terminal GST; dsDNA, one strand shown. In a few lines: as §1

Assay [17] has as its target T12, ETV3 (Homo sapiens, UniProt P41162-2 1-143).
T12 sequence: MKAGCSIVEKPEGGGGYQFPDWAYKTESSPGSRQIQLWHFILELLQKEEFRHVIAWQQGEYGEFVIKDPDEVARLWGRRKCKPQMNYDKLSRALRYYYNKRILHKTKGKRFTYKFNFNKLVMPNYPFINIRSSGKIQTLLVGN
The settings on record: protein: recombinant; tags: N-terminal GST; dsDNA, one strand shown. In a few lines:
as §1

Assay [18] has as its target ETV6 (Homo sapiens, UniProt P41212 1-452). The following applies: protein: recombinant; tags: N-terminal GST; dsDNA, one strand shown. A digest of the protocol: as §1

ETV1, sequence (P50549 whole entry): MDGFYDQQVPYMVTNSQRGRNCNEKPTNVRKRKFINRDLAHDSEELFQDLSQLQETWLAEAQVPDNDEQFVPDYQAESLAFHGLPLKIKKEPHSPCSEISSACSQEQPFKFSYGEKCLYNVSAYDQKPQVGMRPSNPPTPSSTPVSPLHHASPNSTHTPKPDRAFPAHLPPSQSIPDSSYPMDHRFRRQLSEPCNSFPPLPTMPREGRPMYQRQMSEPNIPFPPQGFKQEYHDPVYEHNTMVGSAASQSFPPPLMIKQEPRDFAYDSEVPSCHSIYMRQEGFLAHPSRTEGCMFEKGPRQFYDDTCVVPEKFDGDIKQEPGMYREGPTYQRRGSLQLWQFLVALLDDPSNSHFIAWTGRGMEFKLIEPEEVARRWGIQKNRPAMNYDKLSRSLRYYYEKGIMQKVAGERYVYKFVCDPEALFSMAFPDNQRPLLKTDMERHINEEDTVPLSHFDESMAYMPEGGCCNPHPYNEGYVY
ETV6, sequence (P41212 whole entry): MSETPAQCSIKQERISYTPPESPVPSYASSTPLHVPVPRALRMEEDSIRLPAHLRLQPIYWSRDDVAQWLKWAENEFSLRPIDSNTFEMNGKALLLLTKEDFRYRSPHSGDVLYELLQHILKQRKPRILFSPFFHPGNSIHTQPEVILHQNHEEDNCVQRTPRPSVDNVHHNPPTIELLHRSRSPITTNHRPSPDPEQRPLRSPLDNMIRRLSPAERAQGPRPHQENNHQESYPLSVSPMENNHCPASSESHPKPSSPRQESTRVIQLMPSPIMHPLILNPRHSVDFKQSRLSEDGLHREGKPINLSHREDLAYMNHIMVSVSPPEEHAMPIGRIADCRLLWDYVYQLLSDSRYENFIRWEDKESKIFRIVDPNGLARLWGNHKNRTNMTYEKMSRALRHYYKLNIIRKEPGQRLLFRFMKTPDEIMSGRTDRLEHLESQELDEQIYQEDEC
ETV5, sequence (P41161 whole entry): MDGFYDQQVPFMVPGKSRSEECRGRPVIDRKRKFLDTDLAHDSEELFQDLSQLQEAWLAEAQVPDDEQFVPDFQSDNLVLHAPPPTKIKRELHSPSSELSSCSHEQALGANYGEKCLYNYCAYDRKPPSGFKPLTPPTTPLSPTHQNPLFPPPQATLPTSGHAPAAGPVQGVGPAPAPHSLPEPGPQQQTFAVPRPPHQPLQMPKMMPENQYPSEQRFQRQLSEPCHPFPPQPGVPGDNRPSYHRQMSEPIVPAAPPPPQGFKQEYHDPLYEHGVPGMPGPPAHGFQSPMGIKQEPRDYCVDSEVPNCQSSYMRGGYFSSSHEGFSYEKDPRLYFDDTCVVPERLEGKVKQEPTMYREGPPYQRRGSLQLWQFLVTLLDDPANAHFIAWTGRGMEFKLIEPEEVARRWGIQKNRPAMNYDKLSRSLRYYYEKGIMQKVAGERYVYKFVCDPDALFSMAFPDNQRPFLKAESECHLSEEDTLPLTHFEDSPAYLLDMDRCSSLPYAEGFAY
ELF4, sequence (Q99607 whole entry): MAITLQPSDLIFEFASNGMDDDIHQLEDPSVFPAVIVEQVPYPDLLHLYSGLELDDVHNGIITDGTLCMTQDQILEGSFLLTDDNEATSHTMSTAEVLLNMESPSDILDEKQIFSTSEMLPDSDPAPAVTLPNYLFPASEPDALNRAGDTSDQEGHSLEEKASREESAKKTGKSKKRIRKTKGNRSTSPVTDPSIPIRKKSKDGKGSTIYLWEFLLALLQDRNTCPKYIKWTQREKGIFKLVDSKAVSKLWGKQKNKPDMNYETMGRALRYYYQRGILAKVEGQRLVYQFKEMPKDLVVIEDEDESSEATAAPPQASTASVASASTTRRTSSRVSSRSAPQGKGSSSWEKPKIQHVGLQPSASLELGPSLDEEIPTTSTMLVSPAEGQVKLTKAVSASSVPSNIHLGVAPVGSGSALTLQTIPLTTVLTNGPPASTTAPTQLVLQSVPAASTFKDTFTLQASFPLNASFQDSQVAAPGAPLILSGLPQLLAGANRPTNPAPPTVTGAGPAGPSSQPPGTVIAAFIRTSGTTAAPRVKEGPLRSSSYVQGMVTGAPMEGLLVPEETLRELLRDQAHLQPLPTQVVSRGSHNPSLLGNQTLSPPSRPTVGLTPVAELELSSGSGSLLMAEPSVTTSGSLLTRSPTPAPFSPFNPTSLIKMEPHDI
HSF1, sequence (Q00613 whole entry): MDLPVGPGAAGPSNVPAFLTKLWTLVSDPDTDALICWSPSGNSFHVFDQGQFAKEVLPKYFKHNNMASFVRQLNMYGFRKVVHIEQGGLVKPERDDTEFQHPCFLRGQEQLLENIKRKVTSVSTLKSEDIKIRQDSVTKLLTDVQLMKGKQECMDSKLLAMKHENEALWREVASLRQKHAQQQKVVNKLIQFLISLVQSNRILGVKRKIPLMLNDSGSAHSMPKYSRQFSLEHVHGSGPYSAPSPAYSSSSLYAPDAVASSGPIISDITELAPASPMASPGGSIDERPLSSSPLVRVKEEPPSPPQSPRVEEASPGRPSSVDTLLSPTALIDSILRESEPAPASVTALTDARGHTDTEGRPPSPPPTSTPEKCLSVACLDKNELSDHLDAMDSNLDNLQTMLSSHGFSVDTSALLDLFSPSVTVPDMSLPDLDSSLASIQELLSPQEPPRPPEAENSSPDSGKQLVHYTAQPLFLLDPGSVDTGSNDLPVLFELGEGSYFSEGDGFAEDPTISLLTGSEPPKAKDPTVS
CRX, sequence (O43186 whole entry): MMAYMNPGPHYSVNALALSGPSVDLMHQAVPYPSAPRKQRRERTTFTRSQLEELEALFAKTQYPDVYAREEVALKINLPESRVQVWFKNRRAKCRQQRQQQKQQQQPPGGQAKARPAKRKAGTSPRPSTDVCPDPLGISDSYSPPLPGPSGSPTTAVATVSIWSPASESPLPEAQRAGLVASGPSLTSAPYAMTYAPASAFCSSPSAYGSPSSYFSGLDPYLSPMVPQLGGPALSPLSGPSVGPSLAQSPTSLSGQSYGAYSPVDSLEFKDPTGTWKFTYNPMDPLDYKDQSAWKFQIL

In the case of TCCCCC, the binding signal is 1.44 fold enrichment (6-mer frequency, TF over GST control) in assay [1]; 1.48 fold enrichment (6-mer frequency, TF over GST control) in assay [2]; 1.41 fold enrichment (6-mer frequency, TF over GST control) in assay [3]; 1.44 fold enrichment (6-mer frequency, TF over GST control) in assay [4]; 1.53 fold enrichment (6-mer frequency, TF over GST control) in assay [5]; 1.57 fold enrichment (6-mer frequency, TF over GST control) in assay [6]. The binding signal was 1.53 fold enrichment (6-mer frequency, TF over GST control) in assay [7]; 1.42 fold enrichment (6-mer frequency, TF over GST control) in assay [8]; 1.45 fold enrichment (6-mer frequency, TF over GST control) in assay [9]; 1.46 fold enrichment (6-mer frequency, TF over GST control) in assay [10]; 1.45 fold enrichment (6-mer frequency, TF over GST control) in assay [11]; 1.43 fold enrichment (6-mer frequency, TF over GST control) in assay [12]. In addition, the binding signal is 1.42 fold enrichment (6-mer frequency, TF over GST control) in [13]; 1.35 fold enrichment (6-mer frequency, TF over GST control) in [14]; 1.52 fold enrichment (6-mer frequency, TF over GST control) in assay [15]; 1.7 fold enrichment (6-mer frequency, TF over GST control) in assay [16]; 1.51 fold enrichment (6-mer frequency, TF over GST control) in assay [17]; 1.56 fold enrichment (6-mer frequency, TF over GST control) in assay [18].
